Source: PubChem BioAssay (EPA / NIEHS)
Active and inactive are the calls of the source. The calls were made as follows: active = hit-call score of the fitted dose curve at least 0.9, where 1 is the maximum; inactive = score below 0.9.

These compounds were tested against Transcriptional activator Myb (Homo sapiens) (UniProt P10242) (assay: ATG_Myb_CIS: Attagene CIS-FACTORIAL HepG2 Assay for human Myeloblastosis (Myb) Proto-Oncogene Transcription Factor (AID 2282986)). Settings: HepG2 Attagene CIS-FACTORIAL Myb reporter transcription; actives raise or lower the signal.
Outline: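 Fluorescence signals from capillary electrophoresis of RT-PCR-amplified reporter cDNA give the read-out. Cells: HepG2 transfected with multiple cis-regulated reporter units. Exposure lasts 24 hours; DMSO defines baseline for gain or loss of signal.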

Transcriptional activator Myb (Homo sapiens), sequence (P10242 whole entry, looked up): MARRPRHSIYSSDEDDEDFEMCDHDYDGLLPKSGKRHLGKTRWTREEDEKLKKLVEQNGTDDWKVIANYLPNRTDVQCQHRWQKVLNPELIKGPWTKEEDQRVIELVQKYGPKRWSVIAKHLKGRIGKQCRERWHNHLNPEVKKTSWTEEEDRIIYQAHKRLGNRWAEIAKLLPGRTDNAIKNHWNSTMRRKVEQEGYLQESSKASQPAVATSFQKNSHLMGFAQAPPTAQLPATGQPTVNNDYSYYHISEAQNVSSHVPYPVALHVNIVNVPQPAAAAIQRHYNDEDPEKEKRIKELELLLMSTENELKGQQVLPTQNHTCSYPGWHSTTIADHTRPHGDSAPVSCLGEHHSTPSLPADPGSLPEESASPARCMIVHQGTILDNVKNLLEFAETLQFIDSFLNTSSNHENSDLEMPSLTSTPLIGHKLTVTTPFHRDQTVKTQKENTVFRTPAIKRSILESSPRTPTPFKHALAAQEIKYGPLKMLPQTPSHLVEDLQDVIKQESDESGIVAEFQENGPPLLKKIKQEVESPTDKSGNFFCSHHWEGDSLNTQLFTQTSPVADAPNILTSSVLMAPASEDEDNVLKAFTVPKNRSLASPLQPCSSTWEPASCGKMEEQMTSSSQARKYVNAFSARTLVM

`CC1=C(O)C(=O)C(C)O1` (stereo not given) was tested. Which outcome did it give?
Its outcome is “inactive”.

`CCCCNS(=O)(=O)c1ccc(C)cc1` was tested. Which outcome did it give?
Its outcome is “inactive”.

`O=C(Oc1ccccc1)c1ccccc1O` was tested. Which outcome did it give?
Its outcome is “inactive”.

For `O=C1c2ccccc2C(=O)c2cc(S(=O)(=O)O)ccc21`, which outcome is on record?
Its outcome is “inactive”.

How did the AC50 turn out when `O=C(O)c1cc(O)c2ccccc2c1O` was run?
The AC50 was 57.4 µM (active).

How did the outcome turn out when `Cc1c(C(=O)c2c[nH]n(C)c2=O)ccc(S(C)(=O)=O)c1C1=NOCC1` was run?
The outcome was “inactive”.

For `O=C1CCCCCCCCCCC1`, which outcome is on record?
Its outcome is “inactive”.

`CCCCCCCCCCCCCc1ccccc1` was tested. Which outcome did it give?
The outcome was “inactive”.

With `Cc1ccc(C)c(OCCCC(C)(C)C(=O)O)c1` as the compound, how does the outcome read?
Its outcome is “inactive”.

With `CC1(C)CCC[C@]2(C)[C@H]3CC(=O)O[C@]3(C)CC[C@@H]12` as the compound, how does the outcome read?
Its outcome is “inactive”.

With `N=C1C=CC(=C(c2ccc(N)cc2)c2ccc(N)cc2)C=C1` as the compound, how does the AC50 read?
Its AC50 is 24.9 µM (active).

With `CC(CC(C)C)=NO` as the compound, how does the outcome read?
The outcome was “inactive”.

For `O=C(Cl)c1c(Cl)c(Cl)c(C(=O)Cl)c(Cl)c1Cl`, which outcome is on record?
Its outcome is “inactive”.

With `CC(C)(C)N` as the compound, how does the outcome read?
The outcome was “inactive”.

How did the outcome turn out when `CCOC(=O)OC(=O)OCC` was run?
The outcome was “inactive”.

How did the outcome turn out when `CCCC1CCCC(=O)O1` (stereo not given) was run?
Its outcome is “inactive”.

With `COc1ccc(C(=O)c2ccccc2)c(O)c1` as the compound, how does the outcome read?
Its outcome is “inactive”.

How did the outcome turn out when `CCCCOCCOC(=O)COc1ccc(Cl)cc1Cl` was run?
Its outcome is “inactive”.

With `O=C(Oc1ccccc1)c1ccccc1C(=O)Oc1ccccc1` as the compound, how does the outcome read?
Its outcome is “inactive”.

How did the outcome turn out when `CC1(C)C(=O)N(CO)C(=O)N1CO` was run?
The outcome was “inactive”.

`C=C[C@@]1(C)CC(=O)[C@]2(O)[C@@]3(C)[C@@H](O)CCC(C)(C)[C@@H]3[C@H](O)[C@H](OC(C)=O)[C@@]2(C)O1` was tested. Which outcome did it give?
The outcome was “inactive”.

For `O=C(OCc1ccccc1)c1ccc(O)cc1`, which outcome is on record?
The outcome was “inactive”.

`CC(=O)OC(C)c1ccccc1` (stereo not given) was tested. Which outcome did it give?
Its outcome is “inactive”.

How did the outcome turn out when `CCC(C)N` (stereo not given) was run?
Its outcome is “inactive”.

Which outcome does the source give for `CC1OC(=O)C(C)OC1=O` (stereo not given) here?
Its outcome is “inactive”.

For `CC(=O)OC/C=C(/C)CCC=C(C)C`, which outcome is on record?
Its outcome is “inactive”.

With `CCCCC1CCC(=O)O1` (stereo not given) as the compound, how does the outcome read?
The outcome was “inactive”.

With `CC=C(C)C(C)=O` as the compound, how does the outcome read?
Its outcome is “inactive”.

With `Nc1cccc(N)n1` as the compound, how does the outcome read?
The outcome was “inactive”.

`Cc1noc(NS(=O)(=O)c2ccc(N)cc2)c1C` was tested. Which outcome did it give?
Its outcome is “inactive”.
